The supplement of paper PMC12350171
Where a name gives a salt, the structure may show the parent alone.

These compounds were tested on Haemophilus parainfluenzae (assay: growth AUC normalised to DMSO control (fraction of control); higher = less growth inhibition, active = hit call of the paper). Settings: 20 µM;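 active = AUC significantly below DMSO controls by Student t-fit with adjusted P under 0.01; inactive = not significantly reduced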.
How it was run: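 Hemin and NAD were added to the medium for Haemophilus parainfluenzae. All pathogens, after two anaerobic passages, were inoculated at a starting OD578 of 0.01 into pre-reduced mGAM plates with 20 μM compound and 1% DMSO under breathable seals, and OD578 was read hourly for 24 h in three biological replicates. AUC of each growth curve was obtained with the trapezoidal rule up to the exponential-to-stationary transition and normalised to DMSO controls from the same plate.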

Compound | growth AUC normalised to DMSO control
Nc1nnc(-c2cccc(Cl)c2Cl)c(N)n1 [Lamotrigine] | 1.01 (inactive)
CC(=O)NC[C@H]1CN(c2ccc(N3CCOCC3)c(F)c2)C(=O)O1 [Linezolid] | 0.582 (active)
CC1CCc2cc(F)cc3c(=O)c(C(=O)O)cn1c23 (stereo unspecified) [Flumequine] | 0.066 (active)
CNC1(C)C2CCC(C2)C1(C)C (stereo unspecified) [Mecamylamine hydrochloride] | 0.988 (inactive)
Cn1nnc2c(C(N)=O)ncn2c1=O [Temozolomide] | 0.975 (inactive)
CC(=O)OCC(=O)[C@@]12OC3(CCCC3)O[C@@H]1C[C@H]1[C@@H]3CCC4=CC(=O)C=C[C@]4(C)[C@@]3(F)[C@@H](O)C[C@@]12C [Amcinonide] | 1.03 (inactive)
